# Values joined by “and” are separate entries in the source; they are usually repeats but may differ in a detail not shown here. Equal entries are not always repeated. Active and inactive are the calls of the source. Cut-off read from the data, not from the text of the source, unless noted: active = inhibition above about 80%; inactive = the rest.
# Legend:
# [1] = compounds altering viability of human ES cells (AID 493140; call rule not given here;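 note: cells exposed to compounds for four days before counting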); conditions: human embryonic stem cell survival screen; stronger effect = higher value
# [2] = P. berghei load reduction in hepatocytes – cell-based, HepG2, luciferase luminescence, HepG2 viability, primary screen (AID 624349; in the data active = parasite load remaining mostly below about 12%, no sharp cut-off; inactive = mostly above about 10%;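 note: 100% = mean of DMSO negative control wells on the same plate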); conditions: P. berghei liver stage in HepG2, luciferase luminescence, concentration not given here; parasite load remaining: stronger effect = lower value; viability: measured here: HepG2 viability without parasites
# [3] = viability loss with induced miR-34 in A549 – imaging, A549 dox-inducible miR-34, nuclei and caspase counts, primary screen (AID 1347080;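 active = compounds whose cell count with miR-34 switched on is under 0.7 times the count with it off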); conditions: A549 miR-34 inducible, Hoechst nuclei count, 48 h
# [4] = MELAS cybrid and Rieske KO viability enhancers – cell-based, MELAS cybrids, Rieske KO mouse fibroblasts, CellTiter-Glo, primary screen (AID 1508586;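 active = mean z-score across replicates of 1.96 or higher in either the MELAS or the Rieske mutant cell line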;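 note: z relative to plate mean and SD of compound and empty wells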); conditions: low glucose
# [5] = growth inhibition, single agent or in combination, cell-based, chromothripsis tumors, cisplatin or BGB combos (AID 1671449); conditions: LFS_MB_P medulloblastoma cells;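 note: cells exposed for 96 hours; 0% = vehicle DMSO and 100% = killing by high DMSO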
# [6] = growth inhibition, single agent and combos, cell-based, chromothripsis tumors, cisplatin or BGB combos (AID 1671450); conditions: HDN33 neuroblastoma cells, stronger effect = higher value;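 note: cells exposed to compound for four days; 0% = vehicle DMSO and 100% = cell killing by high DMSO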
# [7] = growth inhibition, single agents and combos, ICB984, cell-based, cisplatin or BGB combos, synergistic combos for chromothripsis tumors (AID 1671451; call rule not given here;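 note: cells exposed for 96 hours before readout; 0% = vehicle DMSO and 100% = killing by high DMSO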); conditions: ICB984 medulloblastoma cells, drug combinations, stronger effect = higher value
# [8] = growth inhibition, single agents and combos, LFS_MB_1R, cell-based, cisplatin or BGB combos, synergistic combos for chromothripsis tumors (AID 1671452); conditions: LFS_MB_1R medulloblastoma cells, stronger effect = higher value;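 note: cells exposed for 96 hours before readout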
# [9] = growth inhibition, single agents and combos, HTB85, cell-based, BGB or cisplatin IC20 combos, synergistic combos for chromothripsis tumors (AID 1671453); conditions: HTB85 osteosarcoma cells, drug combinations, stronger effect = higher value;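 note: cells exposed for 96 hours before readout; 0% = vehicle DMSO and 100% = high DMSO killing control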
# [10] = growth inhibition, single agents and combos, CRL2098, cell-based, BGB or cisplatin IC20 combos, synergistic combos for chromothripsis tumors (AID 1671454); conditions: CRL2098 osteosarcoma cells, drug combinations, stronger effect = higher value;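 note: cells exposed for 96 h before readout; 0% = vehicle DMSO and 100% = killing by high DMSO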
# [11] = growth inhibition, single agents and combos, HD-MB03, cell-based, BGB or cisplatin IC20 combos, synergistic combos for chromothripsis tumors (AID 1671455; in the data active = inhibition above about 83%;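 note: 0% = vehicle DMSO and 100% = high DMSO as cytotoxic control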); conditions: HD-MB03 medulloblastoma cells, stronger effect = higher value
# [12] = growth inhibition, single agents and combos, UWB1.289, cell-based, BGB or cisplatin combos, synergistic combos for chromothripsis tumors (AID 1671456); conditions: UWB1.289 ovarian carcinoma cells, stronger effect = higher value;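 note: cells exposed to compound for four days; 0% = vehicle DMSO and 100% = killing by high DMSO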
# [13] = growth inhibition, single agents and combos, LFS_MB_2R, cell-based, cisplatin combos, synergistic combos for chromothripsis tumors (AID 1671457); conditions: LFS_MB_2R medulloblastoma cells, stronger effect = higher value;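 note: cells exposed to compound for four days before readout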
# [14] = growth inhibition, MDA-MB-436, cell-based, BGB or cisplatin combos, synergistic combos for chromothripsis tumors (AID 1671458; call rule not given here;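 note: cells exposed for 96 hours; 0% = vehicle DMSO and 100% = killing by high DMSO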); conditions: MDA-MB-436 breast carcinoma growth inhibition, drug combinations, stronger effect = higher value
# [15] = UWB1.289_BRCA1 ovarian cancer growth, cell-based, BGB or cisplatin combinations (AID 1671459); conditions: UWB1.289 BRCA1 ovarian carcinoma, drug combinations, stronger effect = higher value
# [16] = drug combination toxicity in non-malignant astrocytes – cell-based, BGB or cisplatin IC20 combos, cytotoxicity control for chromothriptic childhood tumor combination screen (AID 1671460); conditions: Human astrocytes, viability inhibition, drug combinations, at 0.5 µM, stronger effect = higher value;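 note: cells exposed to compounds for 96 hours before viability readout; 0% = vehicle and 100% = killing control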
# [17] = BT084 cell growth, single and combined drugs, ICGC_MB145, cisplatin and BGB IC40 combos (AID 1671461); conditions: BT084 medulloblastoma cells, drug combinations, stronger effect = higher value;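 note: cells exposed to drugs for 96 hours; 0% = vehicle DMSO and 100% = high DMSO full killing control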
# [18] = RCMB18 cell growth, single agent and combined, cisplatin and BGB IC40 combos (AID 1671462); conditions: RCMB18 medulloblastoma cells, stronger effect = higher value;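 note: cells exposed to compound for four days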
# [19] = CRL1545 cell growth, single agent and combined, cisplatin and BGB IC20 combos (AID 1671464); conditions: CRL1545 osteosarcoma cells, stronger effect = higher value;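 note: cells exposed to compound for 96 hours before readout; 0% = vehicle DMSO and 100% = high DMSO killing control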
# [20] = stronger effect = lower value, cell number ratio, induced over uninduced
# [21] = measured here: relative caspase fold change +Dox/-Dox
# [22] = measured here: total cells with miR-34 induction, stronger effect = lower value
# [23] = measured here: total cells without miR-34 induction
# [24] = MELAS cybrid survival, CellTiter-Glo 48 h, stronger effect = higher value
# [25] = Rieske KO mouse fibroblast survival, CellTiter-Glo 72 h
# [26] = measured here: combination with BGB IC40, at 0.05 µM
# [27] = measured here: with BGB IC20 combination, at 0.5 µM
# [28] = measured here: with cisplatin IC20 combination, at 0.5 µM
# [29] = measured here: combination with cisplatin, at 0.5 µM
# [30] = measured here: combination with cisplatin, at 5 µM
compound,measurement,setting,value
c1ccc(CNc2ncnc3nc[nH]c23)cc1,survival,[1],39 (inactive)
same,parasite load remaining,[2],31% (inactive) and 123% (inactive)
same,viability,[2],49.8% and 87.6%
same,fold change,[3]; [20],1.05 (inactive)
same,fold change,[3]; [21],1.32
same,cell count,[3]; [22],8060
same,cell count,[3]; [23],7640
same,z-score,[4]; [24],2.23 (active)
same,z-score,[4]; [25],0.15
Nc1ncn(C2OC(CO)C(O)C2O)c(=O)n1 (stereo not drawn),fold change,[3]; [20],0.707 (inactive)
same,fold change,[3]; [21],0.203
same,cell count,[3]; [22],2140
same,cell count,[3]; [23],3020
same,z-score,[4]; [24],-0.256 (inactive)
same,z-score,[4]; [25],0.025
same,inhibition,"[5]; at 0.5 µM, stronger effect = higher value",-5.82% (inactive)
same,inhibition,"[5]; measured here: combination with BGB IC20, at 0.005 µM",12.2%
same,inhibition,"[5]; measured here: combination with BGB IC40, at 0.005 µM",6.88%
same,inhibition,[5]; [26],-0.515%
same,inhibition,"[5]; measured here: combination with cisplatin, at 0.5 µM, stronger effect = higher value",-8.35%
same,inhibition,"[5]; measured here: combination with cisplatin, at 5 µM, stronger effect = higher value",15.6%
same,inhibition,"[6]; BGB combo, at 5 µM",35.3%
same,inhibition,[6]; at 0.5 µM,3.8% (inactive)
same,inhibition,"[6]; cisplatin combo, at 5 µM",38.5%
same,inhibition,[6]; [27],-3.13%
same,inhibition,[6]; [28],6.68%
same,inhibition,"[6]; single agent, at 5 µM",47.8%
same,inhibition,"[7]; BGB IC20 combo, at 0.005 µM",3.99%
same,inhibition,"[7]; BGB IC40 combo, at 0.005 µM",-4.47%
same,inhibition,"[7]; BGB IC40 combo, at 0.05 µM",64.1%
same,inhibition,[7]; at 0.5 µM,-14.1% (inactive)
same,inhibition,"[7]; cisplatin combo, at 0.05 µM",62.8%
same,inhibition,"[7]; cisplatin combo, at 0.5 µM",-8.65%
same,inhibition,"[7]; cisplatin combo, at 5 µM",-9.29%
same,inhibition,"[7]; measured here: 5 uM single agent, at 5 µM",-4.38%
same,inhibition,[8]; at 0.5 µM,1.69% (inactive)
same,inhibition,[8]; [26],-18.7%
same,inhibition,[8]; [29],-16%
same,inhibition,[8]; [30],-12%
same,inhibition,[9]; at 0.5 µM,-6.96% (inactive)
same,inhibition,"[9]; measured here: with BGB IC20, at 0.5 µM",-12.6%
same,inhibition,"[9]; measured here: with BGB IC20, at 5 µM",18.2%
same,inhibition,"[9]; measured here: with cisplatin IC20, at 0.5 µM",-13.1%
same,inhibition,"[9]; measured here: with cisplatin IC20, at 5 µM",4.48%
same,inhibition,"[9]; single agent, at 5 µM",30.1%
same,inhibition,[10]; at 0.5 µM,-21% (inactive)
same,inhibition,"[10]; measured here: combination with BGB at IC20, at 0.5 µM",-8.95%
same,inhibition,"[10]; measured here: combination with cisplatin at IC20, at 0.5 µM",-58.6%
same,inhibition,[11]; at 0.5 µM,2.06% (inactive)
same,inhibition,"[11]; measured here: combo with BGB at IC20, at 0.5 µM",4.05%
same,inhibition,"[11]; measured here: combo with cisplatin at IC20, at 0.5 µM",0.735%
same,inhibition,[12]; at 0.5 µM,18.4% (inactive)
same,inhibition,"[12]; measured here: inhibition with BGB combination, at 0.05 µM",8.02%
same,inhibition,"[12]; measured here: inhibition with cisplatin combination, at 0.05 µM",-5.92%
same,inhibition,[13]; at 0.5 µM,-0.31% (inactive)
same,inhibition,[13]; [29],-2.9%
same,inhibition,[13]; [30],21.8%
same,inhibition,[14]; at 0.5 µM,12.3% (inactive)
same,inhibition,"[14]; measured here: BGB combination, at 0.5 µM",18%
same,inhibition,"[14]; measured here: BGB combination, at 5 µM",23.9%
same,inhibition,"[14]; measured here: cisplatin combination, at 0.5 µM",0.452%
same,inhibition,"[14]; measured here: cisplatin combination, at 5 µM",23.8%
same,inhibition,"[15]; BGB combination, concentration series, at 5 µM",63.4%
same,inhibition,[15]; at 0.5 µM,20.7% (inactive)
same,inhibition,"[15]; cisplatin combination, concentration series, at 5 µM",51%
same,inhibition,[16],13.2% (inactive)
same,inhibition,[16]; measured here: combo with BGB IC20,17.7%
same,inhibition,[16]; measured here: combo with cisplatin IC20,11.2%
same,inhibition,[17]; at 0.5 µM,10.9% (inactive)
same,inhibition,"[17]; cisplatin combination, at 0.5 µM",-8.96%
same,inhibition,"[17]; cisplatin combination, at 5 µM",53.9%
same,inhibition,"[17]; measured here: BGB IC40 combination 0.05 uM, at 0.05 µM",30.7%
same,inhibition,"[17]; single agent, at 5 µM",8.5%
same,inhibition,[18]; at 0.5 µM,6.45% (inactive)
same,inhibition,"[18]; cisplatin combo, at 5 µM",53.3%
same,inhibition,"[18]; measured here: BGB IC40 combination, at 0.05 µM",-6.06%
same,inhibition,[18]; [29],6.83%
same,inhibition,"[18]; single agent, at 5 µM",41.5%
same,inhibition,[19]; at 0.5 µM,0.69% (inactive)
same,inhibition,[19]; [27],16.1%
same,inhibition,[19]; [28],-8.76%
same,inhibition,"[19]; single agent, at 0.05 µM",-10.6%
same,inhibition,"[19]; single agent, at 5 µM",9.69%

# Source: PubChem BioAssay
